# Laboratory results: PubChem BioAssay (NCI)
# About 79,000 compounds went through this panel and 15% of them were active in at least one assay; those are over-represented in the sample as a whole. A number with no mark means an inactive call. The source made the active and inactive calls. Cut-off read from the data, not from the text of the source: active = growth inhibition above about 70%; inactive = the rest.
# Tests used:
# [1] = NCI Yeast Anticancer Drug Screen. Data for the rad50 strain (AID 155);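 note: 0% = growth of vehicle-only cultures of the same strain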; settings: S. cerevisiae rad50 strain growth inhibition, active compounds read high
# How it was run: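 Relative growth inhibition (compound vs vehicle) was measured in yeast with a defined repair-gene alteration.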
# [2] = NCI Yeast Anticancer Drug Screen. Data for the mec2-1 strain (AID 157); settings: S. cerevisiae mec2-1 strain, active compounds read high
# How it was run: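 Readout is yeast growth inhibition, normalised to vehicle-treated controls, in the mec2-1 strain exposed to compound.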
# [3] = NCI Yeast Anticancer Drug Screen. Data for the sgs1 mgt1 strain (AID 161);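 note: 0% = growth of cultures given vehicle only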; settings: S. cerevisiae sgs1 mgt1 strain, active compounds read high
# How it was run: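 This yeast growth screen uses a strain with defined DNA-repair lesions; compound-treated growth is compared with vehicle-treated growth.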
# [4] = NCI Yeast Anticancer Drug Screen. Data for the cln2 rad14 strain (AID 165);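 note: 0% = growth equal to vehicle treated cultures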; settings: S. cerevisiae cln2 rad14 strain, active compounds read high
# How it was run: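 Relative to vehicle controls, growth inhibition of compound-treated cln2 rad14 yeast was recorded.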
# [5] = NCI Yeast Anticancer Drug Screen. Data for the bub3 strain (AID 167); settings: S. cerevisiae bub3 mutant strain, active compounds read high
# How it was run: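 Screening used yeast with an engineered genetic alteration affecting cell cycle control. Compound-exposed cultures were compared with vehicle cultures, and reduced growth was taken as inhibition.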
# [6] = NCI Yeast Anticancer Drug Screen. Data for the mlh1 rad18 strain (AID 175); settings: S. cerevisiae mlh1 rad18 strain growth inhibition, active compounds read high
# How it was run: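 Test agents were incubated with a yeast strain of defined genotype (DNA damage repair defect). Inhibition of growth was derived by comparison with vehicle-exposed cultures.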
# [7] = at 5.0 µM (retest, dose inferred, filed as 0.5)
# [8] = at 50.0 µM (retest, dose inferred, filed as 5.0)
Structure (SMILES),"growth inhibition [1, 7]","growth inhibition [1, 8]",growth inhibition ([1]; at 50.0 µM),"growth inhibition [2, 7]","growth inhibition [2, 8]",growth inhibition ([2]; at 50.0 µM) [%],"growth inhibition [3, 7]","growth inhibition [3, 8]",growth inhibition ([3]; at 50.0 µM),"growth inhibition [4, 7]","growth inhibition [4, 8]",growth inhibition ([4]; at 50.0 µM),"growth inhibition [5, 7]","growth inhibition [5, 8]",growth inhibition ([5]; at 50.0 µM),"growth inhibition [6, 7]","growth inhibition [6, 8]",growth inhibition ([6]; at 50.0 µM)
Nc1ncnc2nc(-c3ccc(C[P+](c4ccccc4)(c4ccccc4)c4ccccc4)cc3)[nH]c12,-6%,77% (active),72% (active),11%,43%,66.2,0%,78% (active),73.8% (active),-10%,61%,62.6%,11%,61%,54.8%,-6%,83% (active),69.8%
C=C1C(=O)O[C@H]2C3C(=C(C)CC[C@@H]12)C(=O)[C@@H]1OC31C (some centres not stated),22%,49%,36.8%,16%,52%,37.2,35%,74% (active),46%,19%,51%,34%,21%,60%,23.9%,19%,62%,46.2%
COc1ccc2c(c1)CCCN2S(=O)(=O)c1ccc(N)cc1,-1%,18%,45.5%,-3%,5%,27.1,-2%,16%,36.8%,0%,13%,-6.65%,3%,49%,32.2%,-2%,12%,47%
OC(/C=C/c1ccccc1)(c1ccccc1)c1nc2ccccc2s1 (configuration not stated),35%,98% (active),-8%,59%,98% (active),1.95,5%,97% (active),-11.3%,26%,93% (active),-23.1%,6%,98% (active),-12.8%,20%,96% (active),-3.45%
CCOc1ccc(/C=C2\NC(=S)N(/C=C3\C(=O)Oc4ccccc4C3=O)C2=O)cc1,77% (active),91% (active),-16.1%,6%,71% (active),-28.6,-30%,58%,0.45%,-14%,70% (active),-39.2%,-31%,76% (active),-23.9%,11%,94% (active),-8.6%
O=NN(CCCl)C(=O)NCCSSCCNC(=O)N(CCCl)N=O (tested in a mixture with another compound),29%,62%,36.1%,20%,39%,38.6,40%,77% (active),59.1%,14%,29%,21.6%,30%,38%,14.2%,73% (active),96% (active),72.1% (active)
CCN(CC)CCC(=O)c1ccc(Oc2ccc(C)cc2)cc1,13%,71% (active),29.9%,6%,36%,40.2,24%,75% (active),58%,15%,93% (active),24.9%,18%,89% (active),67%,22%,81% (active),53.1%
CC1(C)C2CCC(C2)C1OC(=O)c1ccccc1C(=O)O (configuration not stated),-7%,11%,1.45%,-2%,0%,12.9,-5%,6%,-6.05%,10%,15%,76.2% (active),-2%,26%,71% (active),-21%,6%,32.7%
CCN(CC)CCNc1c2ccccc2nc2cccc([N+](=O)[O-])c12,88% (active),97% (active),68.2%,95% (active),99% (active),61.4,94% (active),99% (active),55%,85% (active),98% (active),86.5% (active),93% (active),99% (active),2.85%,92% (active),97% (active),62.9%
